# Reference: article PMC5540273 (PLoS ONE, 2017)
# Experiments:
# Conditions in all cases: concentration: 1 μM, replicates: in singlicate; n = 1
# PCTK2 = tested on: T1, PCTK2
# T1 construct: gene CDK17
# PCTK3 = tested on: T2, PCTK3
# T2 construct: gene CDK18
# PDGFRA = tested on: PDGFRA
# PDGFRB = tested on: PDGFRB
# PDPK1 = tested on: PDPK1
# PFTAIRE2 = tested on: PFTAIRE2
# PFTK1 = tested on: T3, PFTK1
# T3 construct: gene CDK14
# PHKG1 = tested on: PHKG1
# PHKG2 = tested on: PHKG2
# PIK3C2B = tested on: PIK3C2B
# PIK3C2G = tested on: PIK3C2G
# PIK3CA = tested on: PIK3CA
# PIK3CB = tested on: PIK3CB
# PIK3CD = tested on: PIK3CD
# PIK3CG = tested on: PIK3CG
# PIK4CB = tested on: T4, PIK4CB
# T4 construct: gene PI4KB
# PIKFYVE = tested on: PIKFYVE
# PIM1 = tested on: PIM1
# PIM2 = tested on: PIM2
# PIM3 = tested on: PIM3
# 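Further: KINOMEscan kinase panel screen.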
SMILES,%Inh (PCTK2) [%],%Inh (PCTK3) [%],%Inh (PDGFRA) [%],%Inh (PDGFRB) [%],%Inh (PDPK1) [%],%Inh (PFTAIRE2) [%],%Inh (PFTK1) [%],%Inh (PHKG1) [%],%Inh (PHKG2) [%],%Inh (PIK3C2B) [%],%Inh (PIK3C2G) [%],%Inh (PIK3CA) [%],%Inh (PIK3CB) [%],%Inh (PIK3CD) [%],%Inh (PIK3CG) [%],%Inh (PIK4CB) [%],%Inh (PIKFYVE) [%],%Inh (PIM1) [%],%Inh (PIM2) [%],%Inh (PIM3) [%]
Cc1cccc(Nc2nc(N[C@H]3CCNC3)ncc2C(N)=O)c1.Cl [GSK2197149],7,34,58,89,7,7,15,66,68,0,0,0,0,0,0,8,0,28,68,76
c1ccc(-c2cnc3nccnn23)cc1 [AH20685],0,15,0,23,0,0,0,40,0,0,0,0,0,0,0,0,0,0,0,9
CCn1c(-c2nonc2N)nc2c(C#CC(C)(C)O)nc(OC[C@H](N)c3ccccc3)cc21 [GSK943949],0,0,11,5,0,0,0,0,5,0,11,0,0,0,0,0,60,0,23,0
Cc1cccc(NC(=O)Nc2ccc(Oc3ncnc4ccn(C)c34)cc2)c1,0,0,99.7,100,0,0,0,0,0,0,0,0,0,0,0,0,40,0,0,0
COc1ccc(-c2coc3ccc(-c4nnc(SCc5ccc(OC)c(C(F)(F)F)c5)o4)cc23)cc1,9,9,23,16,12,0,19,3,4,0,13,0,27,11,0,0,0,0,18,4
CN(C)S(=O)(=O)c1cc(-c2ccc3nccc(-c4cccc(S(N)(=O)=O)c4)c3c2)cnc1N [GSK1669921],0,0,0,16,9,31,17,0,8,95.5,96,100,96.6,98.8,99.9,96.5,96.6,19,0,12
CN1CCN(Cc2cccc(-c3ccc4c(Nc5ccc(Oc6ccccc6)cc5)ccnc4c3)c2)CC1 [GW578342],69,20,94.3,98.9,0,14,23,1,0,0,0,0,0,30,1,0,16,0,0,0
COc1ccc(CNC(=O)NC2CCN(c3ccnc(Nc4ccc(F)cc4)n3)CC2)cc1 [GSK1379788],0,0,0,35,0,0,13,0,0,0,0,0,0,0,0,0,6,0,0,0
COc1cc(Nc2ncc3c(C)nc(-c4cc5ccccc5[nH]4)n3n2)cc(OC)c1OC [GW869516],32,6,0,29,0,0,4,27,0,0,0,0,0,0,30,0,0,4,0,0
COc1cccc(-c2ccc3c(NC(=O)C4CC4)n[nH]c3n2)c1 [SB-710903],19,30,0,34,0,10,25,0,0,0,0,0,0,9,0,0,27,12,0,0
COc1cc2c(cc1OCCN1CCNCC1)ncc1c3ccc(C#N)cc3[nH]c21,9,0,96.4,89,9,53,9,98.7,99.3,0,0,8,0,3,31,33,14,10,92.2,52
CSc1cccc2c(-c3ccncn3)c(-c3ccc(F)cc3)nn12 [GW514786],0,14,0,7,0,20,28,12,0,0,0,0,0,0,0,0,19,0,0,15
CCS(=O)(=O)c1ccc(OC)c(Nc2nccc(-c3c(-c4cccc(NC(=O)c5c(F)cccc5F)c4)nn4ncccc34)n2)c1 [GSK326180],0,18,0,40,0,27,17,1,0,0,0,0,0,0,3,7,0,0,0,0
C[C@@H](Oc1cc(-n2cnc3cc(-c4ccnc(NCCS(C)(=O)=O)c4)ccc32)sc1C(N)=O)c1ccccc1Cl [GSK907232],9,25,71,97.4,28,14,12,0,2,0,0,0,0,39,1,9,0,19,0,27
CCc1ccc(-c2ccc3c(c2)-c2c(cnn2C)S(=O)(=O)N3C)cc1,10,0,0,6,4,0,0,5,0,8,0,5,0,0,2,12,53,1,0,0
COCCOCCOc1cc2ncc3c4ccc(C#N)cc4[nH]c3c2cc1OC,6,13,98.2,92.9,34,48,21,94.5,97.7,0,12,0,0,0,0,0,47,29,94,49
O=C(Nc1cccc(-c2nn3ncccc3c2-c2ccnc(Nc3ccccc3)n2)c1)c1c(F)cccc1F [GSK198271],0,17,65,100,0,23,0,0,0,0,0,0,0,0,0,6,0,16,0,5
Cn1cc(-c2ccc3c(c2)CCN3C(=O)Cc2cccc(F)c2)c2c(N)ncnc21 [GSK2603358],0,17,78,99.8,0,12,18,1,0,80,0,3,0,28,30,0,11,0,0,0
O=C(Nc1cccc(Oc2ccc3nc(NC(=O)C4CC4)cn3n2)c1)c1ccccc1C(F)(F)F,0,6,99.7,100,0,7,0,18,6,0,0,0,0,0,0,0,0,0,0,0
